Measured values: PubChem BioAssay (NCI)
The panel holds about 83,000 compounds, 20% with a hit somewhere; the sample as a whole holds those more often.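 Method: cells in 96-well plates; compound added at one concentration; 48 h incubation; percent growth measured; values under 10 scored active.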 Values without a mark were called inactive. Calls of active or inactive are those of the source.

What follows are compounds tested on HCT-15 colon (assay: NCI-60 one-dose screen, 48 h (100 = growth as untreated, 0 = no growth, -100 = all killed)). Details: 10 µM unless noted.
For `CC1(C)OC2COC3(C(=O)O)OC(C)(C)OC3C2O1` (stereo not drawn), the growth was 98.8%.
`Cc1ccc(Cn2c(-c3cccs3)nc3ccccc32)cc1` showed a growth of 81.7%.
In the case of `COc1cc2c(cc1OC)C1(C)N(CC2)C(=O)OC1(C)C` (stereo not drawn), the growth was 101%.
For `Cc1cc(-c2ccccc2)c(C)n1Cc1ccc(Cl)cc1`, the growth was 32.8%.
Compound `CCN(Cc1ccccc1)c1ccc(SC#N)cc1` has a growth of 64.8%.
For `O=C1Nc2ccc(Br)cc2C1=N/C=c1\[nH]c(=O)/c(=C/c2ccc(Cl)cc2)s1`, the growth was 90.3%.
`COc1ccc(-c2nc(-c3ccccc3)c(-c3ccccc3)n2C2CC2)cc1OC1CCCCC1` was tested, and the growth was 41.7%.
`CC(=O)Nc1ccc(S(=O)(=O)N2C(=O)CCC2C(=O)Nc2ccccc2)cc1` (stereo not drawn) gave a growth of 45.8%.
For `COc1cc(CNC(=O)CCSc2nc3ccccc3c(=O)n2Cc2cc(OC)c(OC)c(OC)c2)cc(OC)c1OC`, the growth was 17.7%.
With `O=C(CN1CCN(c2cc3c(cc2F)c(=O)c(C(=O)O)cn3C2CC2)CC1)Nc1ccc(C(=O)/C=C/c2ccccc2)cc1` the growth was 56.8%.
In the case of `CC(C)N(Cc1ccc(CN(C(=O)CCl)C(C)C)cc1)C(=O)CCl`, the growth was 0.15% (active).
Compound `COc1ccc(/C=C/c2cc(N3CCOCC3)c3cc(F)c(F)cc3n2)cc1OC` has a growth of 30%.
`COc1cccc(-n2cc(-c3nc(Cl)c4ccccc4n3)nn2)c1` showed a growth of 98.2%.
Compound `CCNC(=O)C1CCCN1C(=O)C(CCCN=C(N)N)NC(=O)C(CC(C)C)NC(=O)C(CC(C)C)NC(=O)C(Cc1ccc(O)cc1)NC(=O)C(CO)NC(=O)C(Cc1c[nH]c2ccccc12)NC(=O)C(Cc1cnc[nH]1)NC(=O)C1CCC(=O)N1` (stereo not drawn) has a growth of 102%.
`Nc1c(C(=O)Nc2cccc(Cl)c2Cl)sc2nc3c(cc12)C(=O)CCC3` gave a growth of 75.5%.
Work on `COc1cc(C2C=C(C)N=C3SC(C)=NN32)cc(OC)c1OC` (stereo not drawn) yielded a growth of 95.8%.
Work on `Nc1c(C(=O)Nc2cccc(C(F)(F)F)c2)sc2nc3c(cc12)CCCCCC3` yielded a growth of 19.3%.
In the case of `O=Nc1c(-c2c(O)[nH]c3ccc([N+](=O)[O-])cc23)[nH]c2ccc(O)cc12`, the growth was 10.3%.
In the case of `c1cc(-c2ccc3c(c2)OCO3)n2nccc2n1`, the growth was 97.2%.
In the case of `Nc1c(C(=O)Nc2cccc([N+](=O)[O-])c2)sc2nc3c(cc12)C(O)CCC3` (stereo not drawn), the growth was 39.9%.
`CCn1cc(C(=O)O)c(=O)c2cc(F)c(N3CCN(S(=O)(=O)c4ccc(Cl)cc4Cl)CC3)cc21` was tested, and the growth was 7.58% (active).
`CN1C(=O)[C@H]2c3c1cccc3[C@@]13NC(=O)O[C@H]1[C@H](CCC3(C)C)C2(C)C` was tested, and the growth was 93.6%.
`CN1CCN(c2ccc3cc(-c4nc5ccccc5[nH]4)c(=O)oc3c2)CC1` was tested, and the growth was 91%.
`Cc1ccc(Cn2c(-c3nonc3N)nc3ccccc32)cc1` was tested, and the growth was 50.5%.
`CCc1cccc(C)c1NC(=O)c1sc2nc3c(cc2c1N)C(=O)CCC3` was tested, and the growth was 32.8%.
Work on `COc1cc(-c2cc(/C=C3\CCCCC3=O)[nH]n2)cc(OC)c1OC` yielded a growth of 94.1%.
Work on `FC(F)(F)c1cccc(-n2nnc3cnc(Nc4ccc(N5CCCCC5)cc4)nc32)c1` yielded a growth of 66.1%.
`Cc1ccc(OCCn2c(C)nn(-c3ccc(Cl)cc3)c2=O)cc1` was tested, and the growth was 111%.
For `CN1CCN(CCCOc2ccc3nc(Nc4ccc(C(F)(F)F)c(Cl)c4)ccc3c2)CC1`, the growth was -36.9% (active).
`COc1cc(Cn2c(SCC(=O)Nc3cc(OC)c(OC)c(OC)c3)nc3ccccc3c2=O)cc(OC)c1OC` gave a growth of 89.9%.
Work on `c1ccc(CCn2nnc3c(Nc4ccc(N5CCOCC5)cc4)ncnc32)cc1` yielded a growth of 70.7%.
`CCCC1OC(c2ccc(C(C)C)cc2)OCC1CC` (stereo not drawn) showed a growth of 103%.
Work on `Oc1ccc(N=Cc2ccccc2)cc1` yielded a growth of 82%.
In the case of `COc1cccc(NC(=O)c2sc3nc4c(cc3c2N)CCCC4)c1`, the growth was 20.8%.
Compound `Cn1cc(C=O)c2ccccc21` has a growth of 103%.
In the case of `O=C1CCCCN1CCCCC#Cc1ccccc1C#Cc1ccc([N+](=O)[O-])cc1`, the growth was 17.4%.
`O=C(c1ccncc1)N1N=C(c2ccc(Cl)cc2)CC1c1c[nH]c2ccccc12` (stereo not drawn) was tested, and the growth was 93.6%.
Compound `Cc1cc2c(c(=O)o1)C(c1ccc(OC(=O)N3CCOCC3)cc1)C(C#N)=C(N)O2` (stereo not drawn) has a growth of 101%.
